Screens (PubChem BioAssay)
FLuc counter: firefly luciferase modulation, counter-screen for miR-21 project | P08659 | Potency, µM (titrated, usually from 57.5 µM), for inactives: top-dose activity change, negative = inhibition, hits mostly inhibitors | 360,000 compounds, 6.9% hits | AID 588342 | purified FLuc, Km substrates, luminescence inhibition;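 note: plate controls were vehicle for no effect and reference inhibitor for full effect; nearly all actives have a fitted effect of over 55% in size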
Target sequence (P08659 whole entry, looked up): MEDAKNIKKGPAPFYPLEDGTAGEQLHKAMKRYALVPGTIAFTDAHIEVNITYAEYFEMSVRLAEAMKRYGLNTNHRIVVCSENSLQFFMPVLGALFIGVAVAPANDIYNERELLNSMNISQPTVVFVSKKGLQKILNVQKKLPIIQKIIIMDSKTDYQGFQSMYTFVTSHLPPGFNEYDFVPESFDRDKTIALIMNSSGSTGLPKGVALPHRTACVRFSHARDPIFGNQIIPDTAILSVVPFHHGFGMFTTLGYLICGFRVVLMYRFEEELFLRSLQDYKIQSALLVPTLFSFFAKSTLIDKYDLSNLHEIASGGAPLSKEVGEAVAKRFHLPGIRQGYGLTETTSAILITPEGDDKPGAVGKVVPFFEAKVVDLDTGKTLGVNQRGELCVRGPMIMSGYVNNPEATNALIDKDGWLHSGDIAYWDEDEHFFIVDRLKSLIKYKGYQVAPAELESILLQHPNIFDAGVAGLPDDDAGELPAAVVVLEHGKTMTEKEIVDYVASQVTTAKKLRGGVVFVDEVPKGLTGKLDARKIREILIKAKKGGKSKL
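Purified P. pyralis luciferase (10nM final) with 10uM D-luciferin and 10uM ATP (Km levels) in 50mM Tris acetate pH 7.5, 10mM Mg acetate, 0.01% Tween-20, 0.05% BSA; qHTS 6-point titration, ~60 µM downward; luminescence read.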
NPC1 promoter act: activators of NPC1 promoter; Potency, µM (top dose mostly 9.22 µM), for the others: at the top dose activation, actives largely listed as activators; 320,000 compounds, 2.4% hits; Huh7 NPC1 promoter luciferase reporter, 24 h; AID 485313; note: % of control where 0% means no effect; nearly all actives have a fitted effect of over 60% in size
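In 1536-well qHTS, Huh7 cells harboring an NPC1 promoter–luciferase construct received compound for 24 h; activation was quantified by luminescence following luciferase reagent addition.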
ELG1 genotoxic: induces genotoxicity in HEK293T cells with luciferase-tagged ELG1; Potency, µM (top dose mostly 46 µM), without a hit: top-dose activity change, positive = activation, actives largely listed as activators; 330,000 compounds, 1.3% hits; HEK293T ELG1-luciferase reporter, luminescence, 16 h; AID 504466; note: % of control where 0% means no effect; nearly all actives have a fitted effect of over 60% in size
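HEK293T cells expressing luciferase-tagged ELG1 were treated with compound or DMSO for 16 hr at 37°C. Luciferase activity was then read after 30 min with ONE-Glo at room temperature; rising signal flags genetic stress.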
KinaseGlo FLuc: Kinase-Glo luciferase inhibition (counter-screen). Kinase-Glo luciferase, ATP luminescence, 8 min. Potency, µM (highest dose often 38.3 µM), inactives show top-dose activity change, negative = inhibition, usual class: inhibitors. 200,000 compounds, 0.28% hits. AID 1379; note: % is set by controls: 0 for no effect and ±100 for the full control effect; nearly all actives have a fitted effect of over 60% in size
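Luminescence was the read-out, taken after 8-minute incubation at ambient temperature. Luciferase turned over luciferin with 10 uM ATP in imidazole pH 7.2 buffer containing KCl, MgCl2, Tween 20 and BSA.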
SMN2 splice up: enhancers of SMN2 splice variant expression; HEK293 SMN2-luciferase splicing reporter, luminescence, 30-36 h; Potency, µM (doses to about 46.1 µM), for the others: at the top dose activity change, positive = activation, usual class: activators; 210,000 compounds, 2.8% hits; note: % of control where 0% means no effect; nearly all actives have a fitted effect of over 55% in size
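HEK293 cells carry an SMN2 […]–luciferase reporter in which exon 7 inclusion puts luciferase in frame. Cells were plated 10-12 h before compound addition, then incubated 30-36 h at 37C. ONE-Glo luminescence was read; sodium butyrate at 4.5 mM final served as control.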
Rab9 prom act: activators of Rab9 promoter. Huh7 Rab9 promoter-luciferase reporter, luminescence, 24 h. Potency, µM (highest dose often 9.22 µM), for the others: at the highest dose activation, negative = inhibition, actives largely listed as activators. 320,000 compounds, 2.8% hits; note: % of control where 0% means no effect; nearly all actives have a fitted effect of over 60% in size
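Luminescence from Amplite-detected luciferase (10 minutes, ambient) reports Rab9 promoter activation. Before that, stable Rab9-luciferase Huh7 cells (1500/well, reduced-serum OP-MEM I plus 10% FBS) were exposed to compound for 24 hours at 37C.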
Numbers without * were called inactive; ? = inconclusive; · = no result given; [ ] = remark or other dose. Most compounds without a hit are left out; they make up all but 7.5% or so of the library. Calls come from the whole dose curve; as a rule, active = well fitted curve in the direction sought with a large enough effect; inconclusive = small, poorly fitted or top-dose-only effect, or another doubt; inactive = no such curve, though single readings can be large; an effect the other way counts as inactive or inconclusive. Potency is the fitted concentration of half-maximal effect.

SMILES | FLuc counter | NPC1 promoter act | ELG1 genotoxic | KinaseGlo FLuc | SMN2 splice up | Rab9 prom act
CCOc1ccc(S(=O)(=O)N2CCN(C(=O)c3sccc3C)CC2)cc1 | -1% | -3% | 0% | -1% | -17% | 6%
CC(=O)NC1=C(Nc2ccc(N(C)C)cc2)C(=O)c2ccccc2C1=O | 12µM* | 26% | 7% | · | · | ?
Cc1ccc2c(c1)COc1c3ccc(C(=O)N[C@@H](CO)C(C)C)cc3nn1-2 | 6.7µM* | 1.8µM* | ? | · | · | 3.5µM*
CCOC(=O)c1cc(NC(=O)c2ccccc2)c(=O)n2c1oc1ccccc12 | 0% | -5% | 5% | 0% | -40% | -2%
COc1cc(C=C2C(=O)OC(C)(C)OC2=O)ccc1OCC(=O)Nc1ccccc1 | 11µM* | -3% | ? | 4% | 14% | -8%
O=C(Nc1ccc(F)cc1)Nc1nnc(-c2ccco2)s1 | -19% | ? | 20% | -2% | 19% | 2.8µM*
COc1ccccc1NS(=O)(=O)c1cccc(C(=O)N/N=C(\C)c2cccnc2)c1 | 2% | -1% | 1% | · | · | 2%
CC#CCCCC(=O)Nc1cccc(C(=O)O)c1 | 24µM* | ? | 12% | -1% | ? | 3.2µM*
Fc1cccc(CSc2nc3ncccc3[nH]2)c1 | ? | 24% | -1% | -10% | 16% | ?
CCc1ccccc1NC(=O)CN(Cc1ccccc1)S(=O)(=O)c1ccc2nc(C)sc2c1 | 2% | · | · | · | · | ·
CCCCNC(=O)C1CCN(S(=O)(=O)c2c(C)noc2/C=C\c2ccc(OC)cc2)CC1 | 1% | -2% | 10% | -1% | 0% | -2%
O=c1oc2c(CN3CCOCC3)c(O)ccc2c2ccccc12 | ? | 4µM* | 13% | -2% | 3% | 29%
O=C(Nc1ccc(S(=O)(=O)N2CCCCC2)cc1)c1ccc(F)cc1 | -1% | -1% | -16% | · | · | -8%
Cc1ccc(NC(=S)C2=C(O)c3ccccc3N(C)S2(=O)=O)cc1 | 19µM* | 0% | -6% | 4% | -10% | 5%
Cc1cc(C(=O)COC(=O)c2ccc(Br)o2)c(C)n1Cc1ccco1 | 2.7µM* | 26% | ? | 0% | -5% | 3.2µM*
CCOC(=O)Cc1csc(NC(=O)/C=C/c2ccc(Cl)cc2)n1 | 2.4µM* | -6% | -7% | · | · | -8%
C=C(C)c1cccc(C(C)(C)NC(=O)N2CCN(c3ccc(OC)cc3)CC2)c1 | -1% | -3% | 1% | 2% | -20% | -1%
Cc1ccc(Nc2ncnc3nc[nH]c23)cc1Cl | ? | 3.5µM* | 5.8µM* | -11% | ? | 3.2µM*
Cc1cccc(-c2nc(C)c(CCNC(=O)C(=O)Nc3cccc(Cl)c3C)s2)c1 | 0% | · | · | · | · | ·
O=C(Nc1cccc(C(=O)O)c1)/C(=C\C=C\c1ccccc1)NC(=O)c1ccccc1 | 13µM* | -1% | -2% | -3% | 1% | -4%
COc1c2c(c3c(c1CCC(=O)O)OC(C)(C)C=C3)OC(C)(C)C=C2 | · | · | · | -11%[7.66 µM] | 7%[9.22 µM] | ·
CSc1ccc(/C=N/NC(=O)c2ccc(C)c(C)c2)cc1 | 19µM* | 2% | 6% | -6% | 11% | -1%
CC(C)(C)C1CCc2c(C(=O)NNC(=O)CCCC(=O)O)csc2C1 (configuration not stated) | 17µM* | -2% | 0% | 0% | -5% | -2%
Cc1cccc(CSc2ccc(-c3ccco3)nn2)c1 | 12µM* | ? | ? | -2% | ? | ?
CCOC(=O)CCN(c1ccccc1)S(=O)(=O)c1ccc2[nH]c(=O)ccc2c1 | -5% | · | · | · | · | ·
SMILES | FLuc counter | NPC1 promoter act | ELG1 genotoxic | KinaseGlo FLuc | SMN2 splice up | Rab9 prom act
Cc1ccc(NC(=O)Cn2c(=O)n(-c3ccc(Cl)c(Cl)c3)c(=O)c3c(C)c(C)sc32)c(C)c1 | 4% | · | · | · | -2% | ·
Nc1[nH]n(-c2ccccc2)c(=O)c1N=Nc1ccc2c(c1)OCCO2 | 0.6µM* | 2µM* | ? | -2% | 2.2µM* | 0.5µM*
CCC(C)NC(=O)c1cc2cc3ccc(OC)cc3nc2s1 (configuration not stated) | 3µM* | 0.56µM* | ? | -8% | 13µM* | 0.35µM*
O=C1NC(=S)N/C1=C/c1ccc2c(c1)OCO2 | ? | -5% | -15% | · | · | -14%
O=C(Nc1cc2ccccc2oc1=O)c1ccccc1 | 0.43µM* | 0.4µM* | ? | 11µM* | 0.89µM* | 0.18µM*
Cc1cc(=O)[nH]c2c(C)cc(S(=O)(=O)NCc3ccccc3)cc12 | 2% | 3% | -1% | · | · | 2%
COc1ccccc1/C=C/C(=O)/C=C/c1ccccc1O | 3.4µM* | -37% | -15% | · | · | -42%
O=C(NCCc1csc(-c2cccnc2)n1)c1ccccc1Br | 17µM* | 1% | -5% | · | · | -2%
Cc1nc(NCCc2ccccc2)sc1C(=O)O | 17µM* | ? | 13% | · | · | 29%
O=C(c1cc(COc2c(F)cccc2F)on1)N1C[C@H]2CC[C@H]1C2 | 12µM* | 3.2µM* | 12µM* | · | · | 1.6µM*
COc1ccc(NS(=O)(=O)c2ccc(NC(=O)N3CCCC3)cc2)cc1 | -7% | · | · | · | · | ·
CN1CCN(c2ccccc2NC(=O)c2cc3ccccc3o2)CC1 | ? | 20% | 5% | 0% | -11% | 2%
O=C(N[C@@]1(C(=O)O)C[C@@H]1c1ccccc1)c1ccccc1 | · | · | · | -3%[7.66 µM] | -14%[9.22 µM] | ·
COc1ccccc1-c1ccc(NC2CCCC2)nn1 | 13µM* | 26% | ? | -5% | 11µM* | ?
COC(=O)c1ccc(NC(=O)CCOc2ccccc2)cc1 | -14% | -3% | 16% | 0% | 4% | -2%
CC(=C\c1ccccc1)/C=C1/SC(=O)N(CCCC(=O)Nc2ccc(C(=O)O)cc2)C1=O | 17µM* | 17% | ? | 1% | 8% | 2%
COc1cccc(CNC(=O)CCC2CCCN(C(=O)c3ccoc3)C2)c1 (configuration not stated) | 3% | 3% | 1% | -1% | · | 2%
CC(=O)Nc1cccc(C(=O)OCC(=O)NC(=O)c2ccccc2)c1 | -13% | -1% | 2% | · | · | 0%
O=C(NCCc1nc(-c2ccccc2)cs1)c1ccc(Br)cc1 | 15µM* | -6% | 0% | -2% | -5%[1.84 µM] | -6%
Cc1ccc(-c2ccc(/C=C/C(=O)c3ccccc3)o2)cc1 | ? | -1% | 1% | 0% | 14% | 3%
COc1ccc(-c2cc(C(=O)N3CCCC(C(F)(F)F)C3)c3ccccc3n2)cc1OC (configuration not stated) | ? | -1% | -16% | · | · | 1%
CN(C)c1ccc(-c2nnn(Cc3ccccc3Br)n2)cc1 | 13µM* | ? | ? | -2% | 12% | ?
COc1ccc(C(=O)Nc2nnc(-c3ccco3)s2)cc1 | 0.48µM* | 0.45µM* | ? | -21% | 1.4µM* | 0.32µM*
Cc1ccc(C(=O)c2c(N)c(C(=O)Nc3cccc(C(F)(F)F)c3)c3ccccn23)cc1 | 0% | · | · | · | 11% | ·
